Where a name gives a salt, the structure may show the parent alone.
The molecules below were run on Haemophilus parainfluenzae (assay: growth AUC normalised to DMSO control (fraction of control); higher = less growth inhibition, active = hit call of the paper). Settings: 20 µM;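 active = AUC significantly below DMSO controls by Student t-fit with adjusted P under 0.01; inactive = not significantly reduced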.
In short: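 For the AUC endpoint, growth curves were integrated by the trapezoidal rule up to the exponential-to-stationary transition and normalised to DMSO controls on the same plate. The curves came from OD578 readings taken hourly for 24 h, in three biological replicates. Pathogens had been passaged anaerobically twice and inoculated at an OD578 of 0.01 into pre-reduced mGAM plates carrying 20 μM compound and 1% DMSO, sealed with breathable membranes. Medium for Haemophilus parainfluenzae also contained hemin and NAD.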
In the case of c1ccc2c(CC3=NCCN3)cccc2c1 [Naphazoline hydrochloride], the “growth AUC normalised to DMSO control” value is reported as 1.01 (inactive).
With NC[C@@H]1O[C@H](O[C@H]2[C@@H](O)[C@H](O[C@@H]3[C@@H](O)[C@H](N)C[C@H](N)[C@H]3O[C@H]3O[C@H](CO)[C@@H](O)[C@H](O)[C@H]3N)O[C@@H]2CO)[C@H](N)[C@@H](O)[C@@H]1O [Paromomycin sulfate] the “growth AUC normalised to DMSO control” value was 0.88 (inactive).
In the case of CN1CCC(=C2c3ccccc3CCc3sccc32)CC1 [Pizotifen malate], the “growth AUC normalised to DMSO control” value is reported as 0.936 (inactive).
For CCCC(CCC)C(=O)O [Valproic acid], the “growth AUC normalised to DMSO control” value was 1.04 (inactive).
In the case of NCc1ccccc1CC(=O)N[C@@H]1C(=O)N2C(C(=O)O)=C(CSc3nnnn3CC(=O)O)CS[C@H]12 [Ceforanide], the “growth AUC normalised to DMSO control” value is reported as 0.0189 (active).
C[C@H]1C[C@@H]2[C@H]([C@@H](O)C[C@@]3(C)[C@H]2CC[C@]3(O)C(=O)CO)[C@@]2(C)C=CC(=O)C=C12 [Methylprednisolone, 6-alpha] was tested, and the “growth AUC normalised to DMSO control” value was 0.996 (inactive).
For Cc1c(Cl)cccc1Nc1ccccc1C(=O)O [Tolfenamic acid], the “growth AUC normalised to DMSO control” value was 0.852 (active).
In the case of CC(=O)N[C@@H](CS)C(=O)O [Acetylcysteine], the “growth AUC normalised to DMSO control” value is reported as 1.07 (inactive).
O=C(CCNNC(=O)c1ccncc1)NCc1ccccc1 [Nialamide] was tested, and the “growth AUC normalised to DMSO control” value was 1.01 (inactive).
For CCCCC(C)(O)C/C=C/[C@H]1[C@H](O)CC(=O)[C@@H]1CCCCCCC(=O)OC (mixture of isomers) [Misoprostol], the “growth AUC normalised to DMSO control” value was 1.02 (inactive).
For CN1CCCCC1CCN1c2ccccc2Sc2ccc([S+](C)[O-])cc21 (stereo not drawn) [Mesoridazine besylate], the “growth AUC normalised to DMSO control” value was 0.987 (inactive).
In the case of C#Cc1cccc(Nc2ncnc3cc(OCCOC)c(OCCOC)cc23)c1 [Erlotinib], the “growth AUC normalised to DMSO control” value is reported as 1.04 (inactive).
CN(C)CCCOc1nn(Cc2ccccc2)c2ccccc12 [Benzydamine hydrochloride] was tested, and the “growth AUC normalised to DMSO control” value was 0.964 (inactive).
With CCn1cc(C(=O)O)c(=O)c2cnc(N3CCCC3)nc21 [Piromidic acid] the “growth AUC normalised to DMSO control” value was 1.03 (inactive).
With Cc1cc2c(cc1S(N)(=O)=O)S(=O)(=O)CCC2 [Meticrane] the “growth AUC normalised to DMSO control” value was 1.04 (inactive).
CN1C(C(=O)Nc2ccccn2)=C(O)c2ccccc2S1(=O)=O [Piroxicam] was tested, and the “growth AUC normalised to DMSO control” value was 1.01 (inactive).
With O=C(O)Cc1ccc(-c2ccccc2)cc1 [Felbinac] the “growth AUC normalised to DMSO control” value was 0.948 (inactive).
For COc1ccc(NS(=O)(=O)c2ccc(N)cc2)nn1 [Sulfamethoxypyridazine], the “growth AUC normalised to DMSO control” value was 1.04 (inactive).
With CC[C@H](C)[C@H](N)C1=N[C@H](C(=O)N[C@@H](CC(C)C)C(=O)N[C@H](CCC(=O)O)C(=O)N[C@H](C(=O)N[C@H]2CCCCNC(=O)[C@H](CC(N)=O)NC(=O)[C@@H](CC(=O)O)NC(=O)[C@H](Cc3cnc[nH]3)NC(=O)[C@@H](Cc3ccccc3)NC(=O)[C@H]([C@@H](C)CC)NC(=O)[C@@H](CCCN)NC2=O)[C@@H](C)CC)CS1 [Bacitracin] the “growth AUC normalised to DMSO control” value was 0.999 (inactive).
For Cc1cc(/C=C/c2ccc3cc(N(C)C)ccc3[n+]2C)c(C)n1-c1ccccc1 [Pyrvinium pamoate], the “growth AUC normalised to DMSO control” value was 1.06 (inactive).
With C#C[C@]1(O)CC[C@H]2[C@@H]3CCC4=CC(=O)CC[C@@H]4[C@H]3CC[C@@]21CC [(D-) Norgestrel] the “growth AUC normalised to DMSO control” value was 0.969 (inactive).
In the case of CC1(C)O[C@@H]2[C@@H](CO[C@@]3(COS(N)(=O)=O)OC(C)(C)O[C@@H]23)O1 [Topiramate], the “growth AUC normalised to DMSO control” value is reported as 1.03 (inactive).
CCOC(=O)O[C@]1(C(=O)COC(=O)CC)CC[C@H]2[C@@H]3CCC4=CC(=O)C=C[C@]4(C)[C@H]3[C@@H](O)C[C@@]21C [Prednicarbate] was tested, and the “growth AUC normalised to DMSO control” value was 1.16 (inactive).
CCc1cc(Cl)c(OC)c(C(=O)NC[C@@H]2CCCN2CC)c1O [(S,-) Eticlopride hydrochloride] was tested, and the “growth AUC normalised to DMSO control” value was 0.958 (inactive).
For Cn1c(=O)c2c(ncn2CC(=O)O)n(C)c1=O [Acefylline], the “growth AUC normalised to DMSO control” value was 0.969 (inactive).
CC(COc1ccccc1)NC(C)C(O)c1ccc(O)cc1 (stereo not drawn) [Isoxsuprine hydrochloride] was tested, and the “growth AUC normalised to DMSO control” value was 0.939 (inactive).
In the case of CCC(=O)O[C@@H](O[P@](=O)(CCCCc1ccccc1)CC(=O)N1C[C@H](C2CCCCC2)C[C@H]1C(=O)O)C(C)C [Fosinopril], the “growth AUC normalised to DMSO control” value is reported as 1.02 (inactive).
In the case of C1N2CN3CN1CN(C2)C3 [Methenamine], the “growth AUC normalised to DMSO control” value is reported as 1.05 (inactive).
